Source: PMC7819943, “Rice protein-binding microarrays: a tool to detect cis-acting elements near promoter regions in rice”
Whole data set: some 68,000 sequences, median “fluorescence intensity (a.u.)” near 9,100, cut for the highest 2% near 16,000. Only a selection was taken, and the highest values are over-represented in it overall.

Target: OsWRKY34 (Oryza sativa, UniProt Q0JBA9 1-250)
Assay: protein-binding microarray (RPBM); PBS, 2% BSA, 51.3 ng/ul salmon testes DNA, 50 uM zinc acetate, 200 nM TF, 25 C, 1 h; high values mean tight binding
Details: protein: recombinant; tags: N-terminal polyhistidine and DsRed monomer fusion (pET32a); label: CyDye5-dUTP incorporated in the synthesized complementary strand; 3' TTTTT single-stranded linker to array surface; dsDNA, one strand shown
How it was run: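 Transcription factors were each fused at the N-terminus to a polyhistidine tag plus DsRed and expressed in E. coli BL21-CodonPlus before Ni–NTA purification. Binding to a double-stranded custom Agilent array was carried out with 200 nM protein at 25 °C for 1 h in PBS, 2% BSA, salmon testes DNA and 50 µM zinc acetate. The binding signal is per-feature fluorescence intensity, in arbitrary units, on an Axon 4000B scanner.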

Chain of OsWRKY34 (Q0JBA9 entry or part of it): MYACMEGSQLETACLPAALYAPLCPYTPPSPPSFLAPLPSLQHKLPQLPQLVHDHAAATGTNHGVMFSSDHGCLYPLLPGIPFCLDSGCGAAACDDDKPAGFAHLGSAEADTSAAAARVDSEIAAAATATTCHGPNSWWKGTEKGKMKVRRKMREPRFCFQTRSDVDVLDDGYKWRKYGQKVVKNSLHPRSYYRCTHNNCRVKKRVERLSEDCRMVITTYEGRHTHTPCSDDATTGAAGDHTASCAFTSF

| Sequence | binding signal |
| --- | --- |
| CTCACTTGACCGTGAACAGCACTCACTTGATTTGTACTTTCGGAGTCACCTAGTGCAG | 10000 fluorescence intensity (a.u.) |
| TCGTTAACTTTTTAATAAACGTTTGACCTTTCGTCTTATTCGGAGTCACCTAGTGCAG | 10200 fluorescence intensity (a.u.) |
| GGTAGGGCTGCCGCCGGTGGGTAGGGGTGGTGGATTTTTTCGGAGTCACCTAGTGCAG | 14400 fluorescence intensity (a.u.) |
| GGGAAGGGGAGGGGTGGGCGGAAGGGGACGCCGGTGGTGGCGGAGTCACCTAGTGCAG | 17900 fluorescence intensity (a.u.) |
| CGTTCGCGTTTCGGTTTGACCGCGCGTCTCGCCTAGATTTCGGAGTCACCTAGTGCAG | 8650 fluorescence intensity (a.u.) |
| ATGTTTGACGCCGTTGATATTTTAGCACATGTTTGACTGTCGGAGTCACCTAGTGCAG | 11400 fluorescence intensity (a.u.) |
| AGGAAATGTCTCATCAAATACTAGATTGGTTTTTTTTTACCGGAGTCACCTAGTGCAG | 8960 fluorescence intensity (a.u.) |
| GTCGTTGACTTTTTAACCACAACGTTTGACCATTCGTCTTCGGAGTCACCTAGTGCAG | 21800 fluorescence intensity (a.u.) |
| GTTTTGTATGGTTCTCTGGATATATTACTGCCTGTAAATTCGGAGTCACCTAGTGCAG | 8320 fluorescence intensity (a.u.) |
| TTTATTGTTGTTTTTGGGTTGGTTTGGTTTGATTCCGATGCGGAGTCACCTAGTGCAG | 9120 fluorescence intensity (a.u.) |
| GCGGCCAGGCCACCTCCAGCTCTTTTCACTCCTGGCTAACCGGAGTCACCTAGTGCAG | 9500 fluorescence intensity (a.u.) |
| AGTCAGTGGGTAAATTCTTTAAAAACTCCTATGTTTTTTCCGGAGTCACCTAGTGCAG | 9550 fluorescence intensity (a.u.) |
| TGTCCTTTGTTGTGGTGTGGTGGTGGGCATCTGGACCGTTCGGAGTCACCTAGTGCAG | 29700 fluorescence intensity (a.u.) |
| CCCCATCCATTGCAACGGCAACATACACACACCACCACCACGGAGTCACCTAGTGCAG | 8350 fluorescence intensity (a.u.) |
| AAAATTTTTCTATTCAATTCTTTTCGTTTTTGGACCTCTCCGGAGTCACCTAGTGCAG | 8660 fluorescence intensity (a.u.) |
| GTAAATCCGCTCCAATTGACTCTACCAACCCACCCGTGCTCGGAGTCACCTAGTGCAG | 9420 fluorescence intensity (a.u.) |
| ATCATTTCGCACATTAACTCTCTCTCTCTCTCTCCATTTTCGGAGTCACCTAGTGCAG | 15200 fluorescence intensity (a.u.) |
| AGAGTTCTTATCCTAGTTTTTCCAACTCACTTATCTCGTTCGGAGTCACCTAGTGCAG | 10900 fluorescence intensity (a.u.) |
| TGTTGACTTTTTTTATTAACGTTTAGCATTTATCTTATTTCGGAGTCACCTAGTGCAG | 18000 fluorescence intensity (a.u.) |
| CTCCCTCCTTTTCTAAATGTTTGACACCATTGACTTTTTTCGGAGTCACCTAGTGCAG | 8470 fluorescence intensity (a.u.) |
| TGGCCGGAGAGGGGAGATGGGGAGATGGGGAGAGGGGAGGCGGAGTCACCTAGTGCAG | 9420 fluorescence intensity (a.u.) |
| ATCAAGCCGAATAGTGCTGACATCTTCATTCTGGTTTTTTCGGAGTCACCTAGTGCAG | 9510 fluorescence intensity (a.u.) |
| CGCGGTGTGCCGGGGAGGGAGGTGGTGGTTGAGGTTGAGGCGGAGTCACCTAGTGCAG | 11700 fluorescence intensity (a.u.) |

| Sequence | binding signal |
| --- | --- |
| GTCTCATGTCACACTCACGTAGCTATATTTTTTATATTATCGGAGTCACCTAGTGCAG | 9120 fluorescence intensity (a.u.) |
| CCTCGGCCTATAGTGTTGGGTTTGGGTGTTGGTTTTTCCCCGGAGTCACCTAGTGCAG | 15600 fluorescence intensity (a.u.) |
| CTGGTGGTCGGTTCAGTCGGGCGGGCGGGCGGGCTCACCGCGGAGTCACCTAGTGCAG | 22800 fluorescence intensity (a.u.) |
| TTTCAAAATATTTGACACCGTTGACTTTTTAACACATGTTCGGAGTCACCTAGTGCAG | 17900 fluorescence intensity (a.u.) |
| CTCCGCATCCCTCTCGCTCCTACCTTACCCCTCGCCGCCACGGAGTCACCTAGTGCAG | 10200 fluorescence intensity (a.u.) |
| TTCCTTTTGTGTTGTTTCCCTTTCAGTTTCATCTTTTGCTCGGAGTCACCTAGTGCAG | 8110 fluorescence intensity (a.u.) |
| ATTTTGCATGGGGCATGTGTGAAGTGTCCTACTAAATTTTCGGAGTCACCTAGTGCAG | 9350 fluorescence intensity (a.u.) |
| AGAGTTTGGCATACTCCTACGTATCATTGTCGACCTTTAGCGGAGTCACCTAGTGCAG | 8340 fluorescence intensity (a.u.) |
| GTTGAAGTTTTTGGCAGGGGTTAGTTTCGAAATAAGTTTTCGGAGTCACCTAGTGCAG | 8170 fluorescence intensity (a.u.) |
| CTCCCTTGCCGTCCCAGTTTCCCTGTATTCTGCATGCCGTCGGAGTCACCTAGTGCAG | 9850 fluorescence intensity (a.u.) |
| CGCATAATACTTTTACTTGCACCAATCAAGTACACGCTCTCGGAGTCACCTAGTGCAG | 9320 fluorescence intensity (a.u.) |
| TTCGTTGTTGGTGGTGGTGGCGGGCGGAAGATGCGGTTGCCGGAGTCACCTAGTGCAG | 10000 fluorescence intensity (a.u.) |
| CCACCTGCCAGCCTGTACCCACCCCTCCCTACTGTTATACCGGAGTCACCTAGTGCAG | 8640 fluorescence intensity (a.u.) |
| CTCCGTCCCATAATATAAGGGATTTTGACTTTTTACTTGCCGGAGTCACCTAGTGCAG | 11200 fluorescence intensity (a.u.) |
| GCCAGTTAGGGACCTAGGGACTTGGGTTGGGCGGGAACTTCGGAGTCACCTAGTGCAG | 14100 fluorescence intensity (a.u.) |
| TCTTAAGCGTGTTCATGGGTCTTGTTATGCTCAAGTCAAACGGAGTCACCTAGTGCAG | 8950 fluorescence intensity (a.u.) |
| TGCTTCTTGGACATCGCATCATATTTAAGCATGTTTTCCTCGGAGTCACCTAGTGCAG | 10500 fluorescence intensity (a.u.) |
| TTTTCTCTCCTGTTTTGGGAGGGTTTTCCACGTTAAATCTCGGAGTCACCTAGTGCAG | 8230 fluorescence intensity (a.u.) |
| ACGCCGTTGACTTTTTAAAATATGTTTGACCGTTTATCTTCGGAGTCACCTAGTGCAG | 45700 fluorescence intensity (a.u.) |
| CTTCTACTGCGTCGACTTGGAATTTTGCCGAATCTTTTTTCGGAGTCACCTAGTGCAG | 10400 fluorescence intensity (a.u.) |
| ATTTTCATTTGGTTGGTGTGGTTATCTCTTTTTTCATTTACGGAGTCACCTAGTGCAG | 20700 fluorescence intensity (a.u.) |
| AGTTTTTGCTTGTAACGTTTCACCACTCGTCTTATTCAAACGGAGTCACCTAGTGCAG | 8340 fluorescence intensity (a.u.) |
